Data taken from PubChem BioAssay (NCATS).
Records with an inconclusive call do not appear. Where a call stands in place of a potency, no number is given. The source made the active and inactive calls. The call rests on the fitted dose curve; in most records, active means well fitted inhibition curve with a large enough effect; inconclusive means small, poorly fitted or top-dose-only effect; inactive means no such curve, though single readings can be large or run the other way.

Molecular target: Cytochrome P450 3A7 (Homo sapiens) (UniProt P24462)
Assay: Cytochrome P450 family 3 subfamily A member 7 (CYP3A7) small molecule antagonists: luciferase biochemical qHTS assay (AID 1963596); further: nearly all actives have a fitted effect of over 40% in size
Settings: P450-Glo CYP3A7 enzyme luminescence, 1 h; series mostly up to 57.4 µM
From the text: National Center for Advancing Translational Sciences [NCATS] Assay Overview: Cytochrome P450 (CYP) enzymes are membrane-bound hemeproteins that play a key role in metabolism of drugs and xenobiotics. The CYP3A subfamily is the most abundant, representing 30% of the total adult hepatic CYP content, whereas CYP3A7 is found predominantly in human fetal liver and accounts up to 50% of the total fetal hepatic CYP content. Testing the effect of chemicals on CYP isozymes is useful to minimize the adverse drug reactions and toxicities in the drug development process. Chemicals were tested for their effect on CYP enzyme activities by using P450-Glo (TM) screening systems (Promega Corporation, Madison, WI). These systems provide a luminescent method containing proluciferin substrates and are converted to luciferin products by CYP isozymes. The luciferin products formed are detected with a luciferin detection reagent, and the amount of light produced is proportional to CYP activity. P450-Glo (TM) CYP3A7 screening system (Catalog. No. V8812) was used to detect the compounds that interfere with CYP3A7 activity. The positive control compound used for CYP3A7 assay is ketoconazole (Sigma-Aldrich, St. Louis, MO).
Assay Protocol Summary: Two ul of enzyme-substrate mix was dispensed into medium binding white/solid 1536-well plates (Greiner Bio-One North America Inc., Monroe, NC) using a Flying Reagent Dispenser (FRD, Aurora Discovery, San Diego, CA). Compounds dissolved in DMSO, and positive control (ketoconazole) were transferred to the assay plates at 23 nl using a Pintool station (Wako, San Diego, CA). The assay plates were incubated at room temperature for 10 min. Then 2 ul of NADPH regeneration solution was added to each well of the assay plates using an FRD and incubated at room temperature for 1 h. The reaction was stopped by adding 4 ul of detection reagent using an FRD and after 20 min incubation at room temperature the luminescence signal was measured using a ViewLux plate reader (Perkin Elmer, Shelton, CT). Data were expressed as relative luminescence units.

Cytochrome P450 3A7 (Homo sapiens), sequence (P24462 whole entry, looked up): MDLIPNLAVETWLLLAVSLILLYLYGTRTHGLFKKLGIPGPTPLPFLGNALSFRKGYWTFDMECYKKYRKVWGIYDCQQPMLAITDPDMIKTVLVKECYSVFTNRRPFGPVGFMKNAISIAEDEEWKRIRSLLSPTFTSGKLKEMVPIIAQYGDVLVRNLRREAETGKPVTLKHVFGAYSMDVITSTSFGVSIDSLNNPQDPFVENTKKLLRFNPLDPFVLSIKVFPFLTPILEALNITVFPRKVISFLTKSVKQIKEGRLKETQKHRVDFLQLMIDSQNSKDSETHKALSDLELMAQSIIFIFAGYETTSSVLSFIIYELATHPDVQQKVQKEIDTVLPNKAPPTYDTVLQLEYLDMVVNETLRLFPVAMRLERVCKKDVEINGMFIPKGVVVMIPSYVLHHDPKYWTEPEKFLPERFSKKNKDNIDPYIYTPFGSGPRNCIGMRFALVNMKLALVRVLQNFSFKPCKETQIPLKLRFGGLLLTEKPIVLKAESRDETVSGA

SMILES | Potency
CC1NCCOC1c1ccccc1 (stereo not given) | inactive
O=C(O)COc1ccccc1 | inactive
CCNC(C)Cc1cccc(C(F)(F)F)c1 (stereo not given) | inactive
CN1C(=O)CN=C(c2ccccc2)c2cc([N+](=O)[O-])ccc21 | inactive
NP(N)(=O)NC(=O)c1ccc(F)cc1 | inactive
O=P1(N(CCCl)CCCl)NCCCO1 (stereo not given) | inactive
O=c1[nH]c2ccccc2n1C1CCNCC1 | inactive
C#CC(O)(C=CCl)CC (stereo not given) | inactive
CC1OC(C)OC(C)O1 (stereo not given) | inactive
Oc1ccccc1-c1ccccc1 | inactive
Oc1ccc(Cl)cc1 | inactive
O=[N+]([O-])c1ccc([As](=O)(O)O)cc1 | inactive
C=CCN1CCC23c4c5ccc(O)c4O[C@H]2C(=O)CC[C@@]3(O)C1C5 (stereo not given in full) | inactive
CCN[C@@H](C)Cc1ccccc1 | inactive
CN(C)C(=O)Oc1cc(OC(=O)N(C)C)cc(C(O)CNC(C)(C)C)c1 (stereo not given) | inactive
C[C@@H]1O[C@@H](O[C@H]2C[C@@H](O)[C@]3(CO)[C@H]4[C@H](O)C[C@]5(C)[C@@H](C6=CC(=O)OC6)CC[C@]5(O)[C@@H]4CC[C@]3(O)C2)[C@H](O)[C@H](O)[C@H]1O | inactive
O=C(O)CCCOc1ccc(Cl)cc1Cl | inactive
CC(C)NCC(O)c1ccccc1Cl (stereo not given) | inactive
C[C@H]1O[C@@H](O[C@H]2[C@@H](O)C[C@H](O[C@H]3[C@@H](O)C[C@H](O[C@H]4CC[C@@]5(C)[C@H](CC[C@@H]6[C@@H]5CC[C@]5(C)[C@@H](C7=CC(=O)OC7)CC[C@]65O)C4)O[C@@H]3C)O[C@@H]2C)C[C@H](O)[C@@H]1O | inactive
CCCCC(CC)COC(=O)c1ccccc1C(=O)OCC(CC)CCCC (stereo not given) | inactive

SMILES | Potency
CN1CC[C@]23c4c5ccc(O)c4O[C@H]2[C@@H](O)CC[C@H]3[C@H]1C5 | inactive
Nc1ccc([N+](=O)[O-])cc1 | inactive
C[C@H]1CNCCc2ccc(Cl)cc21 | inactive
CCCCCCn1c(=O)c(C(=O)Nc2ccc(C(=O)OCCC)cc2)c(O)c2ccccc21 | inactive
O=C1CN=C(c2ccccc2)c2cc([N+](=O)[O-])ccc2N1 | inactive
c1ccc(N2CCNCC2)cc1 | inactive
NCc1cccnc1 | inactive
O=C(CCCCl)c1ccc(F)cc1 | inactive
C[C@@H](C1CC[C@@]2(O)C3=CC(=O)[C@@H]4C[C@@H](O)[C@@H](O)C[C@]4(C)[C@H]3CC[C@]12C)[C@H](O)CCC(C)(C)O (stereo not given in full) | inactive
COCCOCCO | inactive
COC(=O)C1=CCCN(C)C1 | inactive
Cc1cn(C[C@H](N)C(=O)O)c(=O)n(Cc2cc(-c3ccccc3)sc2C(=O)O)c1=O | inactive
NN=C(N)N | inactive
NC1(c2ccccc2)CCCCC1 | inactive
CC(C)(C)NCC(O)c1cc(Cl)c(N)c(Cl)c1 (stereo not given) | inactive
ClCCN1CCCC1 | inactive
C[C@@H](N)[C@@H](O)c1ccccc1 | inactive
CC(C)NCC(O)c1ccc([N+](=O)[O-])cc1 (stereo not given) | inactive
CC(C)(O)C(Cl)(Cl)Cl | inactive
COP(=O)(OC)OC=C(Cl)Cl | inactive
